In the supplement of paper PMC6992640:
± gives the standard deviation of the averaged measurements.

Columns and labels:
Assay in all cases: cell viability (% of vehicle); higher = less cytotoxic
HCI01 [1] = cells of a triple-negative basal-like breast cancer xenograft; conditions: 1 µM; 72 h
UCD52 [2] = cells of a triple-negative basal-like breast cancer xenograft; conditions: 1 µM; 72 h
WHIM2 [3] = cells of a triple-negative basal-like breast cancer xenograft; conditions: 1 µM; 72 h
WHIM30 [4] = cells of a triple-negative basal-like breast cancer xenograft; conditions: 1 µM; 72 h
HCI01 [5] = conditions: 10 µM; 72 h
HCI03 = cells of an ER-positive luminal breast cancer xenograft; conditions: 10 µM; 72 h
HCI09 = cells of a triple-negative luminal androgen receptor type breast cancer xenograft; conditions: 10 µM; 72 h
HCI11 = cells of an ER-positive luminal breast cancer xenograft; conditions: 10 µM; 72 h
HCI13 = cells of an ER-positive luminal breast cancer xenograft; conditions: 10 µM; 72 h
HCI16 = cells of a triple-negative basal-like breast cancer xenograft; conditions: 10 µM; 72 h
UCD52 [6] = conditions: 10 µM; 72 h
WHIM2 [7] = conditions: 10 µM; 72 h
WHIM30 [8] = conditions: 10 µM; 72 h

| Structure (SMILES) | cell viability (HCI01 [1]) | cell viability (UCD52 [2]) | cell viability (WHIM2 [3]) | cell viability (WHIM30 [4]) | cell viability (HCI01 [5]) | cell viability (HCI03) | cell viability (HCI09) | cell viability (HCI11) | cell viability (HCI13) | cell viability (HCI16) | cell viability (UCD52 [6]) | cell viability (WHIM2 [7]) | cell viability (WHIM30 [8]) |
| --- | --- | --- | --- | --- | --- | --- | --- | --- | --- | --- | --- | --- | --- |
| CCc1c(Cl)c(O)c(Cl)c(O)c1C(=O)OC1C(C)OC(OCC2=CC=CCC(O)C(C)=CC(CC)C(OC3OC(C)(C)C(OC(=O)C(C)C)C(O)C3O)C(C)=CC(C)=CCC(C(C)O)OC2=O)C(OC)C1O (stereo not given) [Fidaxomicin] | 99.3 | 110 | 122 | 102 | 39.9 ± 12 | 65.5 | 28.6 ± 7.5 | 72.7 | 46.3 ± 0.086 | 56.3 | 44.6 ± 6.6 | 40.7 ± 8.9 | 29.3 ± 0.66 |
| COc1cc2nccc(Oc3ccc(NC(=O)Nc4cc(C)on4)c(Cl)c3)c2cc1OC [Tivozanib (AV-951)] | 91 | 61.4 | 94.3 | 85.1 | 85.4 ± 37 | 80 | 67 ± 50 | 75.1 | 60.9 ± 7.7 | 69.7 | 81.1 ± 22 | 61.7 ± 18 | 57.6 ± 2.1 |
| COc1cc2nccc(Oc3ccc(NC(=O)C4(C(=O)Nc5ccc(F)cc5)CC4)cc3)c2cc1OC.O=C(O)CC(O)C(=O)O [Cabozantinib malate (XL184)] | 92.9 | 93.9 | 90.8 | 84.4 | 88.7 ± 13 | 45.4 | 58.2 ± 4.8 | 44 | 85.1 ± 15 | 63.4 | 34.5 ± 3.2 | 105 ± 6.6 | 56 ± 1.8 |
| CNC1CCC(c2ccc(Cl)c(Cl)c2)c2ccccc21.Cl (stereo not given) [Sertraline HCl] | 92.9 | 78.6 | 101 | 85.2 | 27.7 ± 2.6 | 74.8 | 32.2 ± 4.6 | 79.2 | 118 ± 3.2 | 60.4 | 29.3 ± 0.42 | 42.8 ± 3.1 | 58.9 ± 1.9 |
| Cc1cn(-c2cc(NC(=O)c3ccc(C)c(Nc4nccc(-c5cccnc5)n4)c3)cc(C(F)(F)F)c2)cn1 [Nilotinib(AMN-107)] | 78.2 | 77.5 | 88 | 75.3 | 105 ± 61 | 79.8 | 90.1 ± 21 | 76.6 | 91.3 ± 13 | 92.1 | 47.83 ± 0.22 | 69.1 ± 7.7 | 75 ± 2.3 |
| CCOc1cc2ncc(C#N)c(Nc3ccc(F)c(Cl)c3)c2cc1NC(=O)C=CCN(C)C [Pelitinib (EKB-569)] | 98.5 | 27 | 31.4 | 46.1 | 30.5 ± 8.4 | 60.7 | 21.7 ± 4.1 | 37.7 | 34.2 ± 0.47 | 37.9 | 32.5 ± 1.5 | 31.1 ± 17 | 57.6 ± 12 |
| CC1(C)CCC(c2ccc(Cl)cc2)=C(CN2CCN(c3ccc(C(=O)NS(=O)(=O)c4ccc(NC(CCN5CCOCC5)CSc5ccccc5)c(S(=O)(=O)C(F)(F)F)c4)cc3)CC2)C1 (stereo not given) [ABT-263 (Navitoclax)] | 76.2 | 54.1 | 66.8 | 62.2 | 28 ± 2 | 44.2 | 21.8 ± 3.1 | 47.1 | 33.8 ± 0.76 | 29.6 | 36.5 ± 2.4 | 32.1 ± 4.1 | 35.2 ± 7.7 |
| CNC(=O)c1cc(Oc2ccc(NC(=O)Nc3ccc(Cl)c(C(F)(F)F)c3)cc2)ccn1 [Sorafenib] | 107 | 67.7 | 92.6 | 78 | 43.2 ± 12 | 89.2 | 25.2 ± 2.9 | 52.4 | 33.2 ± 5.5 | 41.1 | 46 ± 1.8 | 42.7 ± 5.5 | 37 ± 2.4 |
| CN1CCN(CCOc2cc(OC3CCOCC3)c3c(Nc4c(Cl)ccc5c4OCO5)ncnc3c2)CC1 [Saracatinib (AZD0530)] | 67.9 | 38.7 | 33.9 | 57.5 | 63.85 ± 0.43 | 48.7 | 68.3 ± 18 | 105 | 53 ± 1.4 | 69.1 | 43.8 ± 5.4 | 40.2 ± 11 | 84.6 ± 3.6 |
| C=C1C(=CC=C2CCCC3(C)C2CCC3C(C)CCCC(C)C)CC(O)CC1O (stereo not given) [Alfacalcidol] | 72.3 | 59 | 51.8 | 91.3 | 31.7 ± 13 | 124 | 29.8 ± 8.2 | 70.1 | 52.6 ± 8.1 | 106 | 68.1 ± 0.89 | 49.9 ± 8.4 | 97.46 ± 0.87 |
| COC1=C(OC)C(=O)C(CCCCCCCCCCO)=C(C)C1=O [Idebenone] | 91.1 | 90.2 | 107 | 94.5 | 34 ± 2.8 | 107 | 39.1 ± 18 | 87.2 | 92.2 ± 61 | 104 | 78.2 ± 6.6 | 78.4 ± 30 | 51.9 ± 20 |
| Cc1nc(NC(=O)N2CCCC2C(N)=O)sc1-c1ccnc(C(C)(C)C(F)(F)F)c1 (stereo not given) | 74 | 64.7 | 54.9 | 83.3 | 85.7 ± 9.2 | 45.8 | 28.8 ± 5.1 | 75.9 | 44.2 ± 6.9 | 93.6 | 38.5 ± 2.5 | 65.6 ± 19 | 65.9 ± 2 |
| Clc1ccc(C(Cn2ccnc2)OCc2c(Cl)cccc2Cl)c(Cl)c1.O=[N+]([O-])O (stereo not given) [Isoconazole nitrate] | 123 | 112 | 126 | 105 | 57.9 ± 28 | 119 | 25.8 ± 3.4 | 101 | 54.2 ± 8.2 | 140 | 44.1 ± 5.8 | 52.1 ± 6.9 | 100 ± 2.2 |
| Nc1c(CC(=O)[O-])cccc1C(=O)c1ccccc1.O.[Na+] [Amfenac Sodium Monohydrate] | 97.6 | 93 | 115 | 99.5 | 56.6 ± 53 | 102 | 92.4 ± 14 | 92.6 | 114 ± 16 | 104 | 62.1 ± 8.9 | 82.7 ± 3.5 | 90.11 ± 0.73 |
| CN(C(=O)CN(CCO)CC(=O)N(C)C(C)(C)Cc1ccccc1)C(C)(C)Cc1ccccc1 [Oxethazaine] | 87.3 | 93.6 | 88.5 | 88.4 | 96.6 ± 4.3 | 55.9 | 69.4 ± 40 | 87.9 | 45.7 ± 12 | 83.1 | 39.3 ± 4.8 | 43.2 ± 9.4 | 96.4 ± 9.4 |
